The record followed here is PubChem BioAssay AID493240 (Broad Institute, 2011).

The structures appear in SMILES notation. About 270 (21%) of roughly 1,300 compounds were called active. No rule for the calls is given here. Not all results are given here. Results with a measured potency or affinity are listed apart.

This experiment is described as follows: cytotoxicity in parental SK-MEL-5 melanoma cells – cell-based, CellTiter-Glo, cherry-picked, set 3, orthogonal assay for MITF inhibitor project, dose response (AID 493240). To be noted: SK-MEL-5 viability, ATP luminescence (CellTiter-Glo), 24 h; series mostly up to 35 µM. (In general: In ATP-based viability assays light output follows the ATP content of the culture.)
`COc1ccc(C(=O)NCCSc2ccccc2C)cc1`: the outcome was inactive.
For `CCOc1ccc(NC(=O)c2ccccn2)cc1`, the result was inactive.
Turning to `CC(C)N=C(NS(=O)(=O)c1ccccc1)C(Cl)(Cl)Cl`, the outcome was inactive.
Turning to `O=C(Cn1cnc2ccccc2c1=O)Nc1ccc2c(c1)OCCO2`, the result was inactive.
Consider `Cc1nn(C)cc1/C=C/C(=O)c1cccs1`, for which the outcome was inactive.
Take `Cc1ccn2c(Nc3ccccc3)c(-c3ccccn3)nc2c1`: the result was inactive.
The result for `O=[N+]([O-])c1cc(C(F)(F)F)ccc1NCCc1ccccn1` reads “inactive”; that for `COc1ccc(COC(=O)c2n[nH]c3ccccc23)cc1F`, “inactive”.
Turning to `Cc1cc(Br)ccc1OCc1nc(-c2cccnc2)no1`, the outcome was inactive.
Take `O=C(NC1CCCCCC1)c1cc2ccccc2oc1=O`: the result was inactive.
For `CCOC(=O)c1cc([N+](=O)[O-])c([N+](=O)[O-])cc1NC(C)=O`, the outcome was inactive.
For `N/C(=N\OC(=O)c1ccccc1)c1ccccn1` the value was “inactive”.
As to `N/C(CS(=O)(=O)c1ccccn1)=N\OC(=O)c1ccccc1Cl`, the outcome was inactive.
`O=C(Nc1ccc2c(c1)OCCO2)c1ccoc1`: the result was inactive.
In the case of `COc1ccccc1NC(=O)c1cnc(SCC(=O)NCC2CCCO2)n(C)c1=O` (configuration not stated), the outcome was inactive.
On to `COc1ccc(Cn2c(-c3ccc(C)cc3)c[n+]3ccccc23)cc1`, for which the outcome was inactive.
With `COc1ccc2oc(=O)c(C(=O)Nc3ccccc3C)cc2c1`, the outcome was inactive.
The result for `CCC[n+]1c(C)sc2c3c(ccc21)CCCC3` reads “inactive”; that for `O=C(Nc1ccccc1)C1Cc2ccccc2CN1C(=O)c1ccco1` (configuration not stated), “inactive”.
Consider `Cc1ccc(OCCNCc2ccccc2)c(C)c1`, for which the outcome was inactive.
On to `Cc1cc(Cl)ccc1NC(=O)c1ccc2c(c1)OCO2`, for which the outcome was inactive.
The result for `CN(C)c1ccc(/C=C(\C#N)c2ccccn2)cc1` reads “inactive”; that for `O=C1NC2c3c(I)sc(I)c3C(=O)C2O1` (configuration not stated), “inactive”; that for `C/C(=N\Nc1cc(N2CCOCC2)ncn1)c1ccccc1`, “inactive”.
For `O=C(Nc1ccccc1N1CCN(C(=O)c2ccccc2)CC1)c1ccc([N+](=O)[O-])o1` the value was “inactive”.
With `COc1ccccc1N1CCN(/N=C/c2cccc(Cl)c2)CC1`, the result was inactive.
For the compound `O=C(CS(=O)c1ccc(C(F)(F)F)cc1[N+](=O)[O-])Oc1ccccc1` (configuration not stated), the outcome was inactive.
In the case of `O=C(/C=C\c1ccccc1)NCC(=O)N/N=C/c1ccc(O)cc1O`, the result was inactive.
On to `CCOC(=O)/C=c1/s/c(=C/c2ccc3cc(OC)ccc3c2)c(=O)n1CC(=O)NCC1CCCO1` (configuration not stated), for which the outcome was inactive.
Regarding `CC(C)(C)C(=O)/C(=C/c1ccncc1)n1cncn1`, the result was inactive.
Take `c1ccc(OCc2nn3c(-c4ccccn4)nnc3s2)cc1`: the result was inactive.
`O=C(N/N=C/c1ccccc1Cl)c1n[nH]c2c1CCCC2`: the result was inactive.
Take `N#Cc1cnn2cc(CCN3CCOCC3)c(-c3ccc(F)cc3)nc12`: the outcome was inactive.
For `CCCCC(=O)N/C(N)=N/c1nc2ccccc2o1`, the result was inactive.
The result for `C=CCn1cccc(C(=O)Nc2ccc(C)c(Cl)c2)c1=O` reads “inactive”; that for `N#C/C(C(=O)c1ccccc1)=C1/CCCCCN1`, “inactive”; that for `Cc1ccc2cc(NC(=O)Cc3ccccc3)ccc2n1`, “inactive”.
With `COc1cccc(/C=C2/Sc3ccc(C(=O)NCCN4CCCC4)cc3NC2=O)c1`, the outcome was inactive.
In the case of `CCN1CCCC1CNC(=O)c1ccc2c(c1)NC(=O)/C(=C\c1ccc(OC)c(OC)c1)S2` (configuration not stated), the outcome was inactive.
As for `CCN1CCN(CCCNC(=O)c2ccc3c(Cl)c4c(nc3c2)CCCC4)CC1`, the outcome was inactive.
With `Cc1cccc(/C=C2/Sc3ccc(C(=O)NCCN4CCCC4)cc3NC2=O)c1`, the result was inactive.
Regarding `COc1ccc(/C=C2\Sc3ccc(C(=O)NCCN4CCCCCC4)cc3N(C)C2=O)cc1`, the result was inactive.
Regarding `CC1(C)CC(=O)c2cnc(N3CCc4ccccc43)nc2C1`, the result was inactive.
On to `CC1=C/C(=N\NC(=S)Nc2cccnc2)CC(C)(C)C1`, for which the outcome was inactive.
With `CC(C)(C)NC(=O)CCN(/N=C/c1ccc([N+](=O)[O-])o1)C1=NS(=O)(=O)c2ccccc21`, the outcome was inactive.
Turning to `O=C1CCC2S/C(=C/Nc3ccc(C(F)(F)F)cc3)C(=O)N12` (configuration not stated), the outcome was inactive.
As for `Nc1nc2n[nH]nc2c(=O)[nH]1`, the result was inactive.
With `CN1CCN(c2ccc(NC(=S)NC(=O)c3cccc4ccccc34)cc2)CC1`, the outcome was inactive.
Turning to `CCOc1ccc(-n2c(O)c(/C=N/Nc3nc(C)cc(C)n3)c3ccccc3c2=O)cc1`, the result was inactive.
As for `O=C1N=C(N2CCOCC2)S/C1=C\C=C/c1ccccc1`, the outcome was inactive.
For the compound `O=C(c1ccc(F)cc1)N1CCC(c2ccccc2)C1` (configuration not stated), the result was inactive.
Turning to `COc1ccc2c(c1OC)C(=O)N(c1ccc(C)cc1)C2`, the result was inactive.
The result for `Cn1cc([N+](=O)[O-])c(C(=O)Nc2cc(Oc3ccccc3)cc([N+](=O)[O-])c2)n1` reads “inactive”; that for `Cc1cnc(NC(=O)c2nn(C)cc2[N+](=O)[O-])s1`, “inactive”.
As to `Cc1ccc(-n2nnnc2CNC(=O)c2ccc([N+](=O)[O-])o2)cc1C`, the outcome was inactive.
`CCc1cc(C=NC2CCCCC2)c(O)s1`: the outcome was inactive.
Take `Cc1ccc(-n2[nH]c(=O)c(-c3ccccn3)c2C)cc1`: the outcome was inactive.
In the case of `O=C(CSc1nc2ccccc2[nH]1)c1ccc2c(c1)OCO2`, the result was inactive.
Take `O=C(Nc1ccc(Br)cc1)c1ccc2c(c1)OCO2`: the outcome was inactive.
As for `CCc1ccc(-c2cc(C(=O)Nn3cnnc3)c3ccccc3n2)cc1`, the outcome was inactive.
Turning to `CCc1ccccc1NC(=O)CN(C)C(=O)Cn1ncc(Cl)c(Cl)c1=O`, the result was inactive.
Regarding `CCOC(=O)c1[nH]cnc1N=Nc1c(O)ccc2ccccc12`, the result was inactive.
With `O=C(N/N=C/c1ccc([N+](=O)[O-])o1)c1ccccc1-n1cccc1`, the outcome was inactive.
Regarding `O=[N+]([O-])c1ccc(/C=N/N=C/c2ccc([N+](=O)[O-])o2)o1`, the outcome was inactive.
As to `O=C(N/N=C/c1ccc([N+](=O)[O-])o1)c1sc2ccccc2c1Cl`, the outcome was inactive.
Regarding `O=C(Cn1ncc(Cl)c(Cl)c1=O)N1CCOCC1`, the outcome was inactive.
With `O=[N+]([O-])c1ccc(/C=N/Nc2ccnc3cc(Cl)ccc23)o1`, the result was inactive.
As for `COc1cccc(NC(=O)Nc2cccc(C(=O)O)c2)c1`, the outcome was inactive.
The result for `COc1cc(OC)cc(C(=O)Nc2ccc3c(c2)OCCO3)c1` reads “inactive”; that for `C/C(=N/N=C(/C)c1cccs1)c1cccs1`, “inactive”.
Regarding `O=C(Nc1nc(-c2ccccn2)cs1)c1ccccc1-n1cnnn1`, the outcome was inactive.
As to `COc1ccc(Br)cc1C(C[N+](=O)[O-])c1c(N)n(C)c(=O)n(C)c1=O` (configuration not stated), the outcome was inactive.
Consider `O=C(CCC1CCCN(C(=O)c2cc3ccccc3o2)C1)NCc1ccc(F)c(F)c1` (configuration not stated), for which the result was inactive.
For the compound `CCOC(=O)c1sc(NC(=O)Nc2ccc(Cl)cc2)nc1C`, the result was inactive.
With `O=C(NC1CCCCC1)c1cc2cc(Br)ccc2o1`, the result was inactive.
For `C=CCOc1ccc(/C=C/C(C)=N\O)cc1`, the result was inactive.
Turning to `Cc1cc(C)c(C#N)c(SCc2nnc(-c3ccccc3)o2)n1`, the result was inactive.
For `COc1ccc2nc(C)cc(SCC(=O)N/N=C/c3ccc(O)cc3O)c2c1` the value was “inactive”; for `O=C(CNC(=O)c1ccc(Br)cc1)c1ccccc1`, “inactive”.
With `Nc1ccc(Oc2cccc(Oc3ccc(N)cc3)c2)cc1`, the outcome was inactive.
`O=C(Nc1cc(-c2nc3ncccc3o2)ccc1Cl)c1ccc([N+](=O)[O-])o1`: the outcome was inactive.
For `COc1ccc(C[C@H]2CN3C(=NC[C@@H]3C(C)C)N2CCNC(=O)c2ccc(C)c(Br)c2)cc1` the value was “inactive”; for `CCOc1ccc(C(=O)Nc2cccc(C(=O)O)c2C)cc1Cl`, “inactive”.
Regarding `COc1cccc(C(=O)Oc2c(CN3CCOCC3)cc(Cl)c3cccnc23)c1`, the result was inactive.
Consider `Cc1onc(-c2ccccc2)c1C(=O)N/N=C/c1ccc([N+](=O)[O-])s1`, for which the result was inactive.
In the case of `Cc1ccccc1C(=O)N/N=C/c1ccc([N+](=O)[O-])s1`, the result was inactive.
For `CCOc1ccc(NC(=O)CCC(=O)N/N=C/c2ccc([N+](=O)[O-])s2)cc1` the value was “inactive”.
The result for `O=C(N/N=C/c1ccc([N+](=O)[O-])s1)c1ccccc1Br` reads “inactive”.
As for `O=C(N/N=C/c1ccc([N+](=O)[O-])s1)c1ccccc1`, the result was inactive.
Regarding `O=C(N/N=C/c1ccc([N+](=O)[O-])s1)c1cccc(Br)c1`, the outcome was inactive.
Regarding `O=C(CNC(=O)c1cccc(F)c1)N/N=C/c1ccc([N+](=O)[O-])s1`, the result was inactive.
For the compound `CC(=O)c1ccc(S(=O)(=O)N2CCN(C(=O)/C=C/c3ccc4ccccc4n3)CC2)cc1`, the result was inactive.
`CN(C)c1ccc(/C=N/N2CCN(c3ccccn3)CC2)cc1`: the result was inactive.
For `CC(=O)Nc1nc(C)c(-c2csc(Nc3cccc(C(C)=O)c3)n2)s1`, the outcome was inactive.
Turning to `O=C(O)c1ccccc1C(=O)Nc1ccc(Oc2cccc3ccccc23)cc1`, the outcome was inactive.
Turning to `O=C(Nc1ccc(N2CCOCC2)c(Cl)c1)c1cccc(F)c1`, the result was inactive.
`O=C(Cc1ccccc1)NCC(=O)N/N=C/c1ccc([N+](=O)[O-])s1`: the outcome was inactive.
On to `O=C(CNC(=O)c1ccccc1)N/N=C/c1ccc([N+](=O)[O-])s1`, for which the outcome was inactive.
The result for `CCCN1C(=O)c2ccc(C(=O)Nc3cc(C)ccc3O)cc2C1=O` reads “inactive”.
The result for `Cc1cc(C)c2c(N)c(C(=O)N/N=C/c3ccccc3)sc2n1` reads “inactive”.
Turning to `Cc1c(Cl)c([N+](=O)[O-])nn1Cc1ccc(C(=O)N/N=C\c2cc(Cl)ccc2O)o1`, the result was inactive.
Take `O=C(Nc1cccc(S(=O)(=O)N2CCCCC2)c1)c1ccc([N+](=O)[O-])o1`: the result was inactive.
Regarding `O=C(Nc1ccc(S(=O)(=O)N2CCCCCC2)cc1)c1[nH]ncc1[N+](=O)[O-]`, the outcome was inactive.
As for `O=C(CSc1nnnn1-c1ccc(O)cc1)Nc1cccc(S(=O)(=O)N2CCCC2)c1`, the outcome was inactive.
For `O=C(N/N=C\c1cc(Cl)ccc1O)c1ccc(S(=O)(=O)N2CCCCC2)cc1` the value was “inactive”; for `COc1ccc(NS(=O)(=O)c2cc(NC(=O)CNC(=O)c3cccc(OC)c3)ccc2C)cc1`, “inactive”.
For the compound `O=C(CCl)Nc1cccc(S(=O)(=O)NC2=NCCCCC2)c1`, the result was inactive.
Regarding `Cc1cccc(NC(=O)Cc2ccc(Br)cc2)n1`, the result was inactive.
As for `Cc1ccc(Nc2nnc(-c3ccccc3N)o2)cc1C`, the result was inactive.
With `COc1ccc(NC(=O)C2COc3ccccc3O2)cc1` (configuration not stated), the result was inactive.
As for `Cn1nnnc1Sc1ncnc2scc(-c3cccs3)c12`, the result was inactive.
On to `Cc1csc(NC(=O)Cc2c(F)cccc2Cl)n1`, for which the result was inactive.
